In PubChem BioAssay (NCATS):
Where “and” joins values, the source holds several entries; their conditions need not be identical. Equal values may be shown once. Inconclusive results are not listed. Calls of active or inactive are those of the source. Unless noted, calls come from the whole dose curve; as a rule, active = well fitted curve in the direction sought with a large enough effect; inconclusive = small, poorly fitted or top-dose-only effect, or another doubt; inactive = no such curve, though single readings can be large; an effect the other way counts as inactive or inconclusive.

What was measured:
[1] = Cell Viability - BJ (AID 421; calls by dose curve;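 note: potency is the fitted concentration of half-maximal effect; cells exposed to compound for 40 hours at 37 °C before readout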); conditions: BJ fibroblast viability, qHTS
Outline: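 Cytotoxicity in human BJ foreskin fibroblasts is scored as loss of cellular ATP after a 40-hour exposure, measured by luciferase luminescence. Controls are DMSO and 100 uM tamoxifen.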

[2] = Cell Viability - Jurkat (AID 426;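 active = dose-dependent loss of cell ATP signal giving a full or clear fitted curve, ranked by lower potency value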;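 note: potency is the fitted concentration of half-maximal effect; cells exposed to compound for 40 hours at 37 °C before ATP read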); conditions: qHTS
Outline: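 Luminescent ATP read-out (CellTiter-Glo, 20 min at room temperature) after 40 hr compound exposure at 37 °C of Jurkat E6-1 cells, 5000/well. Decreased ATP taken as cytotoxicity; AC50 from standard Hill equation.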

[3] = Cell Viability - Hek293 (AID 427;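 active = compounds whose dose-response curve shows a full or clear partial loss of cell viability, called from curve shape rather than a numeric limit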;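 note: potency is the fitted concentration of half-maximal effect; cells exposed to compound for 40 hours at 37 °C before reading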); conditions: qHTS
Outline: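 qHTS, human embryonic kidney (adenovirus-transformed) cells; 40 hr cpd, 37 °C; CellTiter-Glo ATP luminescence. Norm: DMSO = 0, 100 uM tamoxifen = 100% inhibition. Hill-fit AC50.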

[4] = Cell Viability - HepG2 (AID 433; calls by dose curve;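 note: potency is the fitted concentration of half-maximal effect; cells exposed to compound for 40 hours; potency for ATP loss meaning cytotoxicity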); conditions: qHTS
Outline: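 ATP luminescence (CellTiter-Glo) after 40 h compound exposure, 37 °C, HepG2, 1500 cells/well, complete medium. Normalized: DMSO = basal, 100 uM tamoxifen = 100% inhibition. AC50 via standard Hill equation.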

[5] = Cell Viability - MRC5 (AID 434; calls by dose curve;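 note: potency is the fitted concentration of half-maximal effect; cells exposed to compound for 40 hours at 37 °C; potency reflects cytotoxicity seen as loss of intracellular ATP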); conditions: MRC5 lung fibroblast viability, qHTS
Outline: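 ATP luminescence read-out (CellTiter-Glo, 20 min RT) after 40 hr, 37 °C compound exposure of 1500 MRC5 cells/well. Data normalized to DMSO (basal) and 100 uM tamoxifen (100% inhibition); AC50 from standard Hill equation.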

[6] = Cell Viability - SK-N-SH (AID 435; calls by dose curve; note: potency is the fitted concentration of half-maximal effect); conditions: SK-N-SH neuroblastoma cell viability qHTS
Outline: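 CellTiter-Glo ATP luminescence, 20 min RT read; cells pre-plated 5 hr, compound 40 hr at 37 °C, 1500 cells/well, complete medium. Normalized DMSO = 0, 100 uM tamoxifen = 100% inhibition; Hill-fit AC50.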

[7] = Cellular Toxicity (caspase-3) HepG2 (AID 654); conditions: HepG2 caspase-3 activation, luminescence, 0% = DMSO only, 100% = tamoxifen; series mostly up to 92.2 µM;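 note: cells exposed to compound for 16 hours before reading; 0% = DMSO alone and 100% = caspase signal from 100 µM tamoxifen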
Outline: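 Luminescent Caspase-Glo 3/7 readout after 16 hr compound exposure of human hepatocellular carcinoma HepG2 cells at 37 °C; qHTS concentration-response, normalized DMSO = 0%, 100 uM tamoxifen = 100%; AC50 by standard Hill equation.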

[8] = Cellular Toxicity (caspase-3) BJ (AID 658); conditions: BJ fibroblasts, luminescence, normalized: DMSO 0%, staurosporine 100%; series mostly up to 91.7 µM
Outline: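 qHTS, BJ fibroblasts, 1000 cells/well; 5 hr preincubation, 16 hr compound, 37 °C; Caspase-Glo 3/7 reagent, 1 hr RT; luminescence. DMSO = 0%, 10 uM staurosporine = 100%. Hill-equation AC50.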

[9] = Cellular Toxicity (caspase-3) MRC-5 (AID 659); conditions: MRC-5 cells, luminescence, normalized: DMSO 0%, 10 µM staurosporine 100%; series mostly up to 91.7 µM
Outline: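 MRC-5 fibroblasts, 1500/well; 16 h cpd, 37 °C; Caspase-Glo 3/7, 1 h RT; lumi read. Norm: DMSO = 0%, 10 uM staurosporine = 100%. Hill-fit AC50 from qHTS conc-response.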

[10] = Cellular Toxicity (caspase-3) Hek293 (AID 664); conditions: HEK293 caspase-3 activation, DMSO = 0%, 100 µM tamoxifen = 100%; at 92.2 µM (top of the series);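 note: cells exposed to compound for 16 h at 37 °C before readout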
Outline: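 Luminescent Caspase-Glo 3/7 readout (aminoluciferin release) in HEK293 cells after 16 h compound treatment, 37 °C. Normalization: DMSO = basal, 100 uM tamoxifen = 100% stimulation. Concentration-response fitted with standard Hill equation for AC50.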

[11] = Cellular Toxicity (caspase-3) N2a (AID 665); conditions: N2a cells, luminescence, normalized: DMSO 0%, 10 µM staurosporine 100%; series mostly up to 92.2 µM;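 note: compound exposure lasted 16 h at 37 °C before readout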
Outline: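 Luminescent Caspase-Glo 3/7 readout in N2a mouse neuroblastoma cells after 16 h compound exposure at 37 °C. Signal scaled to DMSO (basal) and 10 uM staurosporine (100%). Concentration-response fitted with Hill equation for AC50.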

[12] = Cellular Toxicity (caspase-3) NIH 3T3 (AID 666); conditions: NIH 3T3 caspase-3 activation, apoptosis/toxicity; series mostly up to 92.2 µM;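 note: 0% = DMSO basal and 100% = 100 µM tamoxifen stimulation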
Outline: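 NIH 3T3, 1000 cells/well, 5 hr settle then 16 hr compound at 37°C; Caspase-Glo 3/7, 20 min RT, luminescence. DMSO = basal, 100 uM tamoxifen = 100%. Hill-equation AC50, qHTS.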

[13] = MultiTox-Fluor Cytotoxicity Assay - LYMP1-001 - Dead Cells (AID 946); conditions: LYMP1-001 lymphoblastoid cells, dead-cell protease fluorescence; series mostly up to 92.2 µM
Outline: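 Seed 2500 LYMP1-001 cells/well, incubate 5 hr at 37 C; add compound, 16 hr at 37 C; add MultiTox-Fluor reagent, 60 min RT; read dead-cell fluorescence Ex/Em=485/520. Normalize to DMSO and 15 uM tetraoctylammonium bromide.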

[14] = MultiTox-Fluor Cytotoxicity Assay - LYMP1-002 - Live Cells (AID 955); conditions: LYMP1-002 lymphoblastoid live-cell protease fluorescence viability; series mostly up to 46.1 µM; note: % is set by controls: 0 for no effect and ±100 for the full control effect
Outline: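 LYMP1-002 lymphoblastoid cells; 2500 cells/well; 16 hr compound exposure, 37 C; MultiTox-Fluor reagent 60 min RT; live-cell fluorescence Ex/Em=405/510; qHTS concentration-response, Hill-equation AC50; tetraoctylammonium bromide positive control.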

[15] = MultiTox-Fluor Cytotoxicity Assay - LYMP1-003 - Dead Cells (AID 961); conditions: LYMP1-003 lymphoblastoid cells, dead-cell protease fluorescence; series mostly up to 92.2 µM; note: nearly all actives have a fitted effect of over 70% in size
Outline: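 LYMP1-003 lymphoblastoid, 2500 cells/well, 5 hr settle then 16 hr cpd at 37 C; MultiTox-Fluor reagent 60 min RT; Ex/Em 485/520 dead-cell signal; norm. DMSO = 0%, 15 uM tetraoctylammonium bromide = 100%; Hill AC50.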

[16] = Cell Viability - LYMP2-008 (AID 980); conditions: LYMP2-008 lymphoblastoid cell viability, qHTS; series mostly up to 92.2 µM; note: % is set by controls: 0 for no effect and ±100 for the full control effect; nearly all actives have a fitted effect of over 60% in size
Outline: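 Luminescent ATP read-out (CellTiter-Glo, 30 min RT) after 24 hr compound exposure at 37 C of human lymphoblastoid cells in complete medium. Decrease in ATP taken as cytotoxicity; AC50 derived by standard Hill fit of qHTS concentration-response data.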

[17] = Cell Viability - LYMP1-002 - Assay at 24 hr (AID 993); conditions: LYMP1-002 lymphoblastoid cells viability; series mostly up to 92.2 µM; note: % is set by controls: 0 for no effect and ±100 for the full control effect
Outline: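 CellTiter-Glo luminescence (intracellular ATP) after 24 h compound exposure, 37 C, in LYMP1-002 human lymphoblastoid cells; decreased ATP taken as cytotoxicity. AC50 from standard Hill fit of concentration-response curves.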

[18] = qHTS Assay for Identification of Small Molecule Inducers of Hypoxia Response (AID 2120; active = well fitted curve in the direction sought with a large enough effect in the signal ratio, with a control signal flat, not every such curve was filed as active; the % refers to the signal ratio; note: 0% is about no effect); conditions: hypoxia response reporter cells, beta-lactamase ratio readout; series mostly up to 104 µM
Outline: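 Read-out: CCF4 FRET emission ratio 460nm/530nm (excitation 405nm), converted to %Activity, with AC50 fitted across a compound titration. ME-180 cells carried an HRE-driven beta-lactamase reporter; compound exposure 17 h, 37 degrees C.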

[19] = biological target: Peroxisome proliferator-activated receptor alpha (Homo sapiens) (UniProt Q07869); assay: qHTS assay for small molecule agonists of the peroxisome proliferator-activated receptor alpha (PPARalpha) signaling pathway (AID 651778); conditions: PathHunter PPARalpha complementation, chemiluminescence, 6 h; hits give high values; note: % of control where 0% means no effect
Outline: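 Enzyme-fragment complementation assay in which ligand-bound PPARalpha translocates and forms an active enzyme that generates chemiluminescence. Cells were plated overnight, exposed to compound for 6 hr at 37 C, and then given detection reagent for 60 min at room temperature.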

[20] = qHTS assay for cell viability of the p53RE-bla HCT-116 cell line (AID 743292); conditions: p53RE-bla HCT-116 viability, ATP luminescence, 16 h; series mostly up to 95 µM; note: % is set by controls: 0 for no effect and ±100 for the full control effect; nearly all actives have a fitted effect of over 55% in size
Outline: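 CellSensor p53RE-bla HCT-116 cells, 4,000/well, preincubated 5 h at 37 C, then exposed to compounds in DMSO for 16 h at 37 C. Viability read as CellTiter-Glo luminescence (intracellular ATP) after 30 min at room temperature.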

Sequence of Peroxisome proliferator-activated receptor alpha (Homo sapiens) (Q07869 whole entry, looked up, the tested form may be a part): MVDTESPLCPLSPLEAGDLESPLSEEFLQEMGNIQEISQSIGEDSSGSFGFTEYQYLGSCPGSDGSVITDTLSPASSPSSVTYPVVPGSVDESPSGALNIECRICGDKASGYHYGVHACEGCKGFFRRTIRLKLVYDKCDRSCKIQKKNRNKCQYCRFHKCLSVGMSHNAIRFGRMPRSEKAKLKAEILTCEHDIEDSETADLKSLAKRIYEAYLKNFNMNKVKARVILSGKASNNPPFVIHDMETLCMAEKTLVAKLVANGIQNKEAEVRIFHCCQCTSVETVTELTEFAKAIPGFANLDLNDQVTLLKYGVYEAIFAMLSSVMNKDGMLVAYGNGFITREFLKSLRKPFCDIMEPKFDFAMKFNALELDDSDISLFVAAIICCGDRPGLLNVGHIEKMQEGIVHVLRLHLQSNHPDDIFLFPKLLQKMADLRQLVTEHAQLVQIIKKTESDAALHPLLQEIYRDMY

Clc1ccc(C(Cl)(Cl)Cl)cc1Cl
inactive: Potency [1] > 92 µM | Potency [2] > 92 µM | Potency [3] > 92 µM | Potency [4] > 92 µM | Potency [5] > 92 µM | Potency [6] > 92 µM | outcome [7] | outcome [8] | outcome [9] | caspase-3 activation [10] 1.11% | outcome [11] | Potency [12] | outcome [13] | outcome [14] | Potency [15] | Potency [16] | Potency [17] | Potency [18] | max response [19] 1.82% | Potency [20]

CCCCCC[N+](=O)[O-]
inactive: Potency [1] > 92 µM | Potency [2] > 92 µM | Potency [3] > 92 µM | Potency [4] > 92 µM | Potency [5] > 92 µM | Potency [6] > 92 µM | outcome [7] | outcome [8] | outcome [9] | caspase-3 activation [10] -0.935% | outcome [11] | Potency [12] | outcome [13] | outcome [14] | Potency [15] | Potency [16] | Potency [17] | Potency [18] | max response [19] 6.24% | Potency [20]

O=[N+]([O-])c1cccc2c([N+](=O)[O-])cccc12
inactive: Potency [1] > 92 µM | Potency [2] > 92 µM | Potency [3] > 92 µM | Potency [4] > 92 µM | Potency [5] > 92 µM | Potency [6] > 92 µM | outcome [7] | outcome [8] | outcome [9] | caspase-3 activation [10] -0.427% | outcome [11] | Potency [12] | outcome [13] | outcome [14] | Potency [15] | Potency [16] | Potency [17] | Potency [18] | max response [19] -0.14% | Potency [20]

S=c1[nH]c2ccccc2[nH]1
inactive: Potency [1] > 92 µM | Potency [2] > 92 µM | Potency [3] > 92 µM | Potency [4] > 92 µM | Potency [5] > 92 µM | Potency [6] > 92 µM | outcome [7] | outcome [8] | outcome [9] | caspase-3 activation [10] 0.513% | outcome [11] | Potency [12] | outcome [13] | outcome [14] | Potency [15] | Potency [16] | Potency [17] | Potency [18] | max response [19] -5.62% | Potency [20]

O=C(Cl)OCc1ccccc1
inactive: Potency [1] > 92 µM | Potency [2] > 92 µM | Potency [3] > 92 µM | Potency [4] > 92 µM | Potency [5] > 92 µM | Potency [6] > 92 µM | outcome [7] | outcome [8] | outcome [9] | caspase-3 activation [10] 0.783% | outcome [11] | Potency [12] | outcome [13] | outcome [14] | Potency [15] | Potency [16] | Potency [17] | Potency [18] | max response [19] 0.201% | Potency [20]

Cc1ccc([N+](=O)[O-])cc1
inactive: Potency [1] > 92 µM | Potency [2] > 92 µM | Potency [3] > 92 µM | Potency [4] > 92 µM | Potency [5] > 92 µM | Potency [6] > 92 µM | outcome [7] | outcome [8] | outcome [9] | caspase-3 activation [10] -0.449% | outcome [11] | Potency [12] | outcome [13] | outcome [14] | Potency [15] | Potency [16] | Potency [17] | Potency [18] | max response [19] -0.114% | Potency [20]

CN=C=O
inactive: Potency [1] > 92 µM | Potency [2] > 92 µM | Potency [3] > 92 µM | Potency [4] > 92 µM | Potency [5] > 92 µM | Potency [6] > 92 µM | outcome [7] | outcome [8] | outcome [9] | caspase-3 activation [10] 1.04% | outcome [11] | Potency [12] | outcome [13] | outcome [14] | Potency [15] | Potency [16] | Potency [17] | Potency [18] | max response [19] 1.15% | Potency [20]

Cc1cc(-c2ccc(N)c(C)c2)ccc1N
inactive: Potency [1] > 92 µM | Potency [2] > 92 µM | Potency [3] > 92 µM | Potency [4] > 92 µM | Potency [5] > 92 µM | Potency [6] > 92 µM | outcome [7] | outcome [8] | outcome [9] | caspase-3 activation [10] -2.85% | outcome [11] | Potency [12] | outcome [13] | outcome [14] | Potency [15] | Potency [16] | Potency [17] | Potency [18] | max response [19] -2.87% and -0.886% and -6.11% | Potency [20]

COC(=O)Nc1cccc(OC(=O)Nc2cccc(C)c2)c1
inactive: Potency [1] > 92 µM | Potency [2] > 92 µM | Potency [3] > 92 µM | Potency [4] > 92 µM | Potency [5] > 92 µM | Potency [6] > 92 µM | outcome [7] | outcome [8] | outcome [9] | caspase-3 activation [10] 0.0585% | outcome [11] | Potency [12] | outcome [13] | outcome [14] | Potency [15] | Potency [16] | Potency [17] | Potency [18] | max response [19] -6.94% | Potency [20]

CC(C)CC(C)N (stereo not given)
inactive: Potency [1] > 92 µM | Potency [2] > 92 µM | Potency [3] > 92 µM | Potency [4] > 92 µM | Potency [5] > 92 µM | Potency [6] > 92 µM | outcome [7] | outcome [8] | outcome [9] | caspase-3 activation [10] 1.99% | outcome [11] | Potency [12] | outcome [13] | outcome [14] | Potency [15] | Potency [16] | Potency [17] | Potency [18] | max response [19] 1.79% | Potency [20]
